Screening results from PubChem.
TDP1 cell noCPT: qHTS for Inhibitors of human tyrosyl-DNA phosphodiesterase 1 (TDP1): qHTS in cells in absence of CPT; DT40 Tdp1-/- hTDP1 cells, no CPT, ATP luminescence, 48 h; Potency, µM (series often up to 46.2 µM), for the others: at the top dose activity change, negative = growth inhibition, actives largely listed as inhibitors; actives 15% (n = 420,000); AID 686978, 2013; also: potency is read from the fitted curve at half-maximal effect; nearly all actives have a fitted effect of over 55% in size
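A cellular qHTS used chicken DT40 cells lacking endogenous Tdp1 but carrying stably transfected human TDP1. Compounds were applied without camptothecin, and cell growth kinetics were judged by ATP-dependent luminescence after ≥48 hr.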
DT40 TDP1 CPT: growth inhibition of DT40 Tdp1-/-;hTDP1 cells with camptothecin (screen for TDP1 inhibitors); chicken DT40 Tdp1-/-;hTDP1 cells + 20 nM CPT, ATP luminescence, 48 h; Potency, µM (doses to about 46.2 µM), for the others: at the highest dose activity change, negative = growth inhibition, actives largely listed as inhibitors; actives 12% (n = 420,000); AID 686979; also: potency is read from the fitted curve at half-maximal effect; nearly all actives have a fitted effect of over 55% in size
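Chicken DT40 Tdp1-/- cells complemented with human TDP1, 400 cells/well, exposed to compounds plus 20 nM camptothecin for at least 48 h at 37 C; viability read as ATP content by CellTiter-Glo luminescence.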
IL1B secr inh: blocks inflammasome-driven IL-1 beta release; THP-1 LPS/ATP IL-1B secretion, AlphaLISA, 16 h; stronger effect = lower value; activity change, % at 57.5 µM; actives 4.7% (n = 360,000); AID 743279; in the data active = activity change below about -50%; inconclusive = mostly about -30% to -49%
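Secreted IL-1B measured by AlphaLISA bead assay after 16 h compound exposure of THP-1 cells; compounds (final up to 57.5 uM) added 1 h before LPS (250 ng/mL) and ATP (1.25 mM) stimulation; lower signal means less secretion.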
HT1080 IDH1KD tx: toxicity to HT-1080 IDH1 knockdown cells (counter line); HT-1080 IDH1 knockdown viability, ATP luminescence, 48 h; AID 686971; actives 2% (n = 360,000); Potency, µM (doses to about 46.1 µM), inactives show at the top dose activity, negative = toxicity, hits mostly cytotoxic;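 also: potency is read from the fitted curve at half-maximal effect; 0% = DMSO wells and -100% = cell-free medium wells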
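HT-1080-IDH1KD cells (IDH1 knocked down), 750/well in RPMI with 5% FBS, treated with compound 48 h at 37 degrees C. Viability by CellTiter-Glo luminescence, normalised to DMSO and no-cell wells; concentration-response curves classed.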
HT1080NT lethal: kills 2HG-producing HT-1080-NT fibrosarcoma cells | HT-1080-NT fibrosarcoma viability, CellTiter-Glo ATP luminescence, 48 h | Potency, µM (highest dose often 46.1 µM), inactives show at the highest dose activity, negative = less viability, usual class: cytotoxic | actives 1.6% (n = 360,000) | AID 686970;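 also: NT is the 2HG producing partner of a matched IDH1 knockdown line; potency is read from the fitted curve at half-maximal effect; 0% = DMSO-treated cells and -100% = media-only wells without cells; nearly all actives have a fitted effect of over 55% in size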
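Compounds were tested in concentration-response format on HT-1080-NT cells for 48 hours at 37 degrees C. Cell viability came from CellTiter-Glo luminescence; curves were classified by r2, response magnitude and activity.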
Numbers without * were called inactive; ? = inconclusive; nt = no result given; [ ] = another dose, or the depositor's remark. This is a sample that favours compounds with a hit; in the whole collection about 19% have one here. Unless noted, calls follow the shape of the dose curve; as a rule, active = well fitted curve in the direction sought with a large enough effect; inconclusive = small, poorly fitted or top-dose-only effect, or another doubt; inactive = no such curve, though single readings can be large; an effect the other way counts as inactive or inconclusive. Unless noted, % is scaled to controls: 0 for no effect and ±100 for the full control effect.

SMILES	TDP1 cell noCPT	DT40 TDP1 CPT	IL1B secr inh	HT1080 IDH1KD tx	HT1080NT lethal
COc1cc(-c2csc(CCn3nc(C)cc3C)n2)cc(OC)c1OC	18.4µM*	20.6µM*	-13.0	2.5%	-2.8%
CC1=C(C(=O)N(C(C)C)C(C)C)CC(CC(=O)NCc2cccc3ccccc23)C(=O)N1CCC1=CCCCC1 (stereo not given)	?	?	-80.3*	?	?
Cc1sc(NC(=O)c2ccco2)c(C(Nc2ccccn2)c2ccccc2)c1C (stereo not given)	?	-14.6%	-50.8*	-9.7%	-10.4%
COc1ccc(-c2c3c(nc4sc(C(=O)Nc5cccc(OC)c5)c(N)c24)CC(C)(C)CC3=O)cc1	13µM*	?	nt	nt	nt
Cc1ccc(S(=O)(=O)Nc2cccnc2Oc2ccc(Cl)cc2)cc1	-10.0%	-0.2%	0.0	-8.0%	1.0%
Cc1ccc(S[C@@H](CCN2CC[C@H](NC(=O)OCc3ccccc3)CCC2=O)c2ccccc2)cc1	11.2µM*	23.1µM*	-10.6	-4.1%	-20.2%
COC(=O)Cc1c[nH]c2cccc(OCC(O)CN(Cc3ccc([N+](=O)[O-])cc3)C(C)(C)C)c12 (stereo not given)	18.4µM*	?	-7.1	-12.8%	1.0%
CCC(c1nnnn1CCOC)N(Cc1ccc(C)cc1)Cc1cc2cc(OC)ccc2[nH]c1=O (stereo not given)	7.31µM*	?	-26.6	-2.9%	-2.3%
CCOc1ccc(OCCC(=O)N(CCC2=CCCCC2)c2c(N)n(Cc3ccccc3)c(=O)[nH]c2=O)cc1	?	16.4µM*	-1.9	-22.4%	-8.9%
O=C(CC(c1ccccc1)c1ccccc1)Nc1ccc(C(=O)O)cc1	17.9%	2.7%	9.2	-0.6%	-12.5%
O=C(CCC(=O)N1Cc2ccccc2Oc2ncccc21)NCc1ccccc1Cl	?	-25.9%	nt	nt	nt
O=C1NC2c3ccccc3CC2O1 (stereo not given)	27.3%	0.1%	27.3	11.5%	12.8%
CC(NCc1ccc([N+](=O)[O-])cc1)C1COc2ccccc2O1 (stereo not given)	20.6µM*	-0.6%	-12.6	-2.1%	-3.9%
COc1cccc(-c2nnc(SCc3cccnc3)o2)c1	-24.6%	-1.2%	-24.6	3.1%	26.1%
CCc1ccc(NC(=O)CSc2nc3ccccc3c(=O)n2CCCN2CCC(C)CC2)cc1	23.1µM*	?	-99.9*	20.6µM*	?
COc1ccc(C(=O)C(C)[n+]2ccc(C)c3ccccc32)cc1[N+](=O)[O-] (stereo not given)	7.31µM*	18.4µM*	0.0	-10.1%	-9.2%
O=C1NC[C@H](Cc2ccccc2)N(C[C@@H]2CCCN2C[C@H](Cc2ccccc2)N2C[C@H](Cc3ccccc3)N(CCc3ccccc3)C(=O)C2=O)C1=O	?	?	-70.3*	?	?
COc1ccc2c(c1)c1nnc(SCC(=O)Nc3ccccc3F)nc1n2C	?	-23.0%	12.1	-0.7%	9.4%
CC(C)c1ccc(NC(=O)CCn2c(=O)c3cccn3c3ccccc32)cc1	14.6µM*	20.6µM*	nt	nt	nt
CCOC(=O)c1cc(C)n(CC2CCC(C(=O)Nc3ccc(Cl)cc3)CC2)c1C (stereo not given)	11.6µM*	18.4µM*	nt	nt	nt
CN(C)c1ccc(S(=O)(=O)N2CCCCC2)cc1NC(=O)C1CSC2(C)CCC(=O)N12 (stereo not given)	25.9µM*	-24.9%	-27.4	-0.4%	0.2%
Cc1ccc(NC(=O)N2CCOCC2)cc1NC(=O)N1CCOCC1	1.7%	12.3%	3.4	15.2%	3.8%
Cc1nnc(Sc2cc(NCCO)c([N+](=O)[O-])c3nonc23)s1	2.31µM*	3.26µM*	2.0	?	?
O=C(C1CC1)N1N=C(C2CCCCC2)CC1(O)C(F)(F)F (stereo not given)	-5.6%	14.1%	13.2	-17.7%	-13.8%
CCCNc1nc2c(c(=O)n(C)c(=O)n2C)n1CCc1ccccc1	7.08µM*	5.01µM*	-23.5	-10.8%	?
SMILES	TDP1 cell noCPT	DT40 TDP1 CPT	IL1B secr inh	HT1080 IDH1KD tx	HT1080NT lethal
CC1(Cc2ccccc2OC(F)(F)F)C(=O)Nc2cc(-c3ccccc3Cl)ccc21 (stereo not given)	?	?	-14.9	?	?
CN1CCN(CCOc2cccc(Cl)c2)CC1	-3.5%	2.1%	-0.3	-0.6%	-4.0%
COc1ccc(C2c3c(-c4c(C)cc(C)cc4O)n[nH]c3C(=O)N2Cc2ccco2)cc1 (stereo not given)	16.4µM*	14.6µM*	nt	nt	nt
CCOC(=O)C(C)NC(=O)CCc1nnc2ccc(N3CCC(C)CC3)nn12 (stereo not given)	?	?	-97.0*	-12.0%	-11.2%
Cc1ccc(NC(=S)NCc2ccccc2)cc1[N+](=O)[O-]	?	?	?	2.0%	-5.4%
O=C(Nc1ccc(C(=O)N2CCCCC2)cc1)C1CCCC1	-3.7%	-12.0%	-13.7	12.3%	8.0%
CC1CN(c2nc(N(C)c3ccccc3)nc(N)c2[N+](=O)[O-])CC(C)O1 (stereo not given)	?	-20.3%	24.2	-0.9%	-20.9%
N#CSC(c1ccccc1)c1nc2ccccc2[nH]c1=O (stereo not given)	25.9µM*	6.51µM*	29.1	?	?
Cc1cccc(C(O)C(O)c2cccc(C)n2)n1 (stereo not given)	-1.2%	-0.6%	-4.4	4.0%	0.0%
COc1ccc(N(C(=O)c2ccc(C(C)(C)C)cc2)S(=O)(=O)c2ccc(Cl)cc2)cc1	20.6µM*	?	nt	nt	nt
C[C@@H](CSc1ccc(Br)cc1)CN1CC[C@H](C(C)(C)C)CCC1=O	?	?	-11.2	-3.1%	1.7%
CC(=O)Nc1ccc(S(=O)(=O)NCc2ccncc2)cc1	9.2µM*	9.2µM*	37.7	-9.7%	0.0%
CCOC(=O)Cc1nnc(NC(=O)CCc2ccccc2)s1	-0.6%	3.3%	-6.0	8.4%	-0.1%
O=C(CN1CCSC1=O)Nc1ccc(N2CCOCC2)cc1	-19.0%	0.3%	1.8	6.6%	4.9%
COc1ccc(Cl)cc1NC(=O)CN(C)C(=O)c1ccc(-n2cncn2)cc1	-13.4%	-10.9%	17.5	-5.0%	-2.3%
Oc1ccc(-c2nc(-c3ccc(F)cc3)c(-c3ccncc3)[nH]2)cc1	6.51µM*	?	66.9	-17.4%	-27.1%
CCOC(=O)c1ccc(-n2c(C)nc3c(cnn3-c3ccccc3Cl)c2=O)cc1	-24.0%	-21.1%	54.4	2.6%	16.9%
CCOc1ccc(NS(=O)(=O)c2ccc(-c3coc(C)n3)cc2)cc1	?	?	23.9	-15.1%	3.6%
COCCN1CCN(Cc2nc(Cc3ccc(OC)c(OC)c3)no2)CC1	15.2%	-13.8%	2.1	6.1%	-4.2%
O=C(Nc1ccccc1N1CCCC1)c1ccccc1F	-22.1%	?	27.3	0.6%	-0.4%
CCCNc1ccc(C(=O)OCC)cc1[N+](=O)[O-]	-22.9%	-9.5%	5.1	13.5%	5.3%
Cc1ccc2c(c1)sc(-c1ccc(N(C)C)cc1)[n+]2C	0.0184µM*	0.0366µM*	?	?	-27.6%
COc1ccc(CCn2c(O)cc3nn(-c4nc5ccccc5s4)c(=O)c-3c2C)cc1	16.4µM*	-26.0%	nt	-2.6%	-10.1%
O=C(Nc1cccc(S(=O)(=O)N2CCOCC2)c1)c1ccccn1	-8.3%	-5.0%	33.7	8.9%	0.0%
O=c1oc(-c2cccc(Cl)c2)nc2c1cnn2-c1ccccc1	?	?	16.6	2.1%	0.3%
